Results filed as inconclusive are left out. Where a call stands in place of a potency, no number is given. The source made the active and inactive calls. Calls come from the whole dose curve.

The experiment in a line: Validation screen for inhibitors of Lassa infection (AID 463096). The settings on record: Lassa virus infection, cell-based; series mostly up to 46.1 µM.
In the case of `CN(C)CCCO[C@H]1C([C@H](O)CO)O[C@@H]2OC(C)(C)O[C@@H]21` (some centres not stated), the Potency result was “inactive”. As for `CSc1nc(N)c2ncn([C@@H]3O[C@H](COP(=O)(O)OP(=O)(O)O)[C@H](O)[C@H]3O)c2n1`, the Potency entry is “inactive”. For the molecule `N#CC(Cc1ccc(O)c(O)c1)C(=O)N1CCc2ccccc21` (configuration not stated), the Potency entry is “inactive”. `Nc1ncnc2c1nc(Sc1ccc(Cl)cc1)n2[C@H]1O[C@@H]2COP(=O)(O)O[C@H]2[C@@H]1O`: the Potency result was “inactive”. Consider `CC#C[C@]1(O)CC[C@H]2C3CCC4=CC(=O)CCC4=C3[C@@H](c3ccc(N(C)C)cc3)C[C@@]21C` (some centres not stated), for which the Potency entry is “inactive”. Take `COc1ccccc1CNCCCCCCNCCCCCCCCNCCCCCCNCc1ccccc1OC`: the Potency entry was “inactive”. On to `Nc1ncnc2c1nc(Br)n2C1O[C@H]2COP(=O)(O)O[C@@H]2C1O` (some centres not stated), for which the Potency entry is “inactive”.

In the case of `CN1C(=O)CCC1c1cccnc1` (configuration not stated), the Potency entry was “inactive”. Regarding `OC[C@H]1O[C@@H](n2cnc3c(N[C@H]4CC5CCC4C5)ncnc32)[C@H](O)[C@@H]1O` (some centres not stated), the Potency result is “inactive”. In the case of `CC(C)(C)NCC(O)COc1nsnc1N1CCOCC1` (configuration not stated), the Potency entry is “inactive”. To `C[C@H]1c2cccc(O)c2C(O)=C2C(=O)[C@]3(O)C(O)=C(C(N)=O)C(=O)C(N(C)C)[C@@H]3[C@@H](O)C21` (some centres not stated) belongs “inactive”; to `CN(C)C1C(=O)C(C(N)=O)=C(O)[C@@]2(O)C(=O)C3=C(O)c4c(O)ccc(Cl)c4[C@@H](O)C3C[C@@H]12` (some centres not stated), “inactive”; to `C[C@]12C[C@H](O)C3[C@@H](CCC4=CC(=O)CC[C@@]43C)[C@@H]1CC[C@@H]2C(=O)CO` (some centres not stated), “inactive”. To `NC(=S)NCCCC(N)C(=O)O` (configuration not stated) belongs “inactive”; to `COc1cc2c(cc1OC)C(c1ccccc1)CN(C)CC2` (configuration not stated), “inactive”. The same measure for `O=C(NCCNCC(O)COc1ccc(O)cc1)N1CCOCC1` (configuration not stated): “inactive”.

In the case of `NC(=S)c1ccc[n+]([C@@H]2O[C@@H](COP(=O)([O-])OP(=O)(O)OC[C@H]3O[C@@H](n4cnc5c(N)ncnc54)[C@H](OP(=O)(O)O)[C@H]3O)C(O)C2O)c1` (some centres not stated), the Potency result was “inactive”. As to `Nc1ncnc2c1ncn2[C@@H]1O[C@H](COP(=O)(O)OP(=O)(O)OP(=O)(O)OP(=O)(O)OC[C@@H]2O[C@H](n3cnc4c(N)ncnc43)[C@@H](O)[C@@H]2O)[C@H](O)[C@H]1O`, the Potency entry is “inactive”. On to `Cc1cn([C@H]2C[C@@H](N=[N+]=[N-])[C@@H](CO)O2)c(=O)[nH]c1=O`, for which the Potency result was “inactive”. In the case of `C[C@@H](Oc1ccc(Oc2cnc3ccc(Cl)cc3n2)cc1)C(=O)O`, the Potency result is “inactive”. On to `C[C@H]1CC2[C@@H]3CCC4=CC(=O)C=C[C@]4(C)[C@@]3(Cl)[C@@H](O)C[C@]2(C)[C@@]1(O)C(=O)CO` (some centres not stated), for which the Potency entry was “inactive”.

`CSc1nc(N)c2ncn([C@@H]3O[C@H](COP(=O)(O)OP(=O)(O)OP(=O)(O)O)[C@H](O)[C@H]3O)c2n1`: the Potency result was “inactive”. Turning to `Nc1nc(Nc2ccccc2)nc2c1ncn2[C@@H]1O[C@H](CO)[C@H](O)[C@H]1O`, the Potency result was “inactive”. With `[N-]=[N+]=Nc1ccc(C(=O)CSC[C@H](NC(=O)CC[C@H](N)C(=O)O)C(=O)NCC(=O)O)cc1`, the Potency result is “inactive”. With `COc1cc(=O)n(C)c2c(OCC(O)C(C)(C)O)cccc12` (configuration not stated), the Potency entry was “inactive”. As for `CNC(=O)[C@H]1O[C@@H](n2cnc3c(NCc4ccc(N)cc4)ncnc32)[C@H](O)[C@H]1O`, the Potency entry is “inactive”.

In the case of `CCCCC#Cc1nc(N)c2ncn([C@@H]3O[C@H](C(=O)NCC)[C@@H](O)[C@H]3O)c2n1`, the Potency result is “inactive”.

The values are drawn from PubChem BioAssay (NCATS).
